The results in this text go back to PubChem BioAssay.

Activity calls are given as the source filed them. Unless noted, no rule for the calls is given here.

The test system of assay [1] is XIP peptide (Xip251-270) binding. Put plainly: XIP fragment 251-270 binding compounds – biochemical, small-molecule microarray, fluorescence 635/667 nm, 0.1 µg/mL protein, primary screen (AID 1182). The conditions noted are these: fluorescent protein binding, 635 nm, higher = more signal, called active from +8 up or from −8 down.
For another assay, the system named is XIP peptide (Xip251-270). Kind of assay: compounds binding XIP fragment 251-270 – biochemical, small-molecule microarray, fluorescence 635/667 nm, 0.5 µg/mL protein, primary screen (AID 1183). The conditions noted are these: fluorescence 635 nm, higher = more signal.
The nature of assay [2]: blood-stage malaria parasite viability loss – strain 3D7, DAPI fluorescence, 100 nL, primary screen (AID 1184).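 Also: parasites grown inside human red blood cells in medium with human serum.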 The conditions noted are these: P. falciparum 3D7 growth, 3 d, higher = more signal.
In assay [3] the target is Homeobox protein Hox-A13 (Mus musculus) (UniProt Q62424). Put plainly: disruptors of Hoxa13 oligonucleotide interaction – biochemical, fluorescence polarization, labeled oligonucleotide, primary screen (AID 1185). The conditions noted are these: Hoxa13:DNA binding, 15 min, higher = more signal, called active from +8 up or from −8 down.
Sequence of Homeobox protein Hox-A13 (Mus musculus) (Q62424 whole entry, looked up): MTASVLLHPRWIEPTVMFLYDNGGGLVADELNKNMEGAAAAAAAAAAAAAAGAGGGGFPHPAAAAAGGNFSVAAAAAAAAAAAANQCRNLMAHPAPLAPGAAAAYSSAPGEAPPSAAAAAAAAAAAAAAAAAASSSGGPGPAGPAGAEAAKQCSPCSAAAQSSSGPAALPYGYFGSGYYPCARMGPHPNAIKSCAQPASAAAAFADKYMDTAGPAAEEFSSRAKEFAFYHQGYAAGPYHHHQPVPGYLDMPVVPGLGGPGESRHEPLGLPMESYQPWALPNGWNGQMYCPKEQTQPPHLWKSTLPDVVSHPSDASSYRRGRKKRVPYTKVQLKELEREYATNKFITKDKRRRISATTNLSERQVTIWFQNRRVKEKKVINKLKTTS
The nature of assay [4]: blockers of DNA damage checkpoint Chk1 activation – imaging, HeLa, hydroxyurea, phospho-Chk1 antibody, percent positive cells, primary screen (AID 1186). The conditions noted are these: hydroxyurea-induced phospho-Chk1 immunofluorescence imaging, higher = more signal.
The nature of assay [5]: blockers of DNA damage checkpoint Chk1 activation – imaging, HeLa, hydroxyurea, phospho-Chk1 nuclear intensity, primary screen (AID 1187). The conditions noted are these: hydroxyurea-induced phospho-Chk1 immunofluorescence imaging, higher = more signal.

Take `C=CCC(OC(C)=O)[C@@H]1[C@@H](N(Cc2cccc3ccccc23)C(=O)Cc2ccc(F)cc2)c2cc(OCCCO)ccc2N1C(=O)c1ccc2ccccc2n1` (some centres not stated): the composite z-score in assay [1] was -0.533 (inactive); in the assay with XIP peptide (Xip251-270), -0.272. In addition, the z-score in assay [2] was -2.13; in assay [3] it was -1.34 (inactive); in assay [4], -0.172 (inactive); in assay [5], -0.761 (inactive).
Turning to `O=c1n(-c2ccccc2)c(=O)n2n1CC(COc1ccccc1)=C([C@H](O)CCc1ccccc1)[C@@H]2CO`, the composite z-score in assay [1] was 0.0148 (inactive); in the assay on XIP peptide (Xip251-270), -0.407. Further, the z-score was -0.601 in assay [2], -7.77 (inactive) in assay [3], -0.268 (inactive) in assay [4] and 0.771 (inactive) in assay [5].
For `COC(=O)[C@@]1(Cc2ccc(OC)cc2)[C@@H]2C(=CC(=O)[C@H]2CC(=O)C(=O)N(C)C)CN1C(=O)c1ccccc1`, the values for the composite z-score (in assay [1]; in the assay with XIP peptide (Xip251-270)) were 0.0312 (inactive) and 0.739, respectively. The z-score in assay [2] was -1.73; in assay [3], -3.95 (inactive); in assay [4], -0.246 (inactive); in assay [5] it was -0.0503 (inactive).
On to `CC(C)Cc1ccc(CN2CC[C@@H](NC(=O)Nc3ccccc3)C2)cc1`, for which the composite z-score in assay [1] was -0.243 (inactive); in the assay on XIP peptide (Xip251-270) it was -0.238. The z-score in assay [2] was -1.51; in assay [3] it was 0.339 (inactive); in assay [4] it was 0.146 (inactive); in assay [5], 0.459 (inactive).
Regarding `Cn1cccc1C(O)C1C=CC2C(=O)NC(=O)C2N1Nc1ccc(Cl)cc1Cl` (configuration not stated), the composite z-score was 0.789 (inactive) in assay [1] and 0.768 with XIP peptide (Xip251-270). Further, the z-score in assay [2] is -0.152; in assay [3], -3.92 (inactive); in assay [4] it was 0.702 (inactive); in assay [5] it was 0.532 (inactive).
Consider `O=C1NC(=O)C2C1C=CC(C(O)c1c(F)cccc1Cl)N2Nc1ccc(Cl)cc1Cl` (configuration not stated), for which the composite z-score in assay [1] is 0.831 (inactive); in the assay with XIP peptide (Xip251-270), 0.709. In addition, the z-score was -0.0027 in assay [2], -6.24 (inactive) in assay [3], 1.05 (inactive) in assay [4] and 0.702 (inactive) in assay [5].
On to `O=C1O[C@@H](c2ccccc2)[C@@H](c2ccccc2)N2[C@@H](c3ccc(OCCO)cc3)[C@]3(C(=O)Nc4ccccc43)[C@@H](C(=O)O)[C@H]12`, for which the composite z-score in assay [1] is 0.442 (inactive); with XIP peptide (Xip251-270), -0.105. The z-score in assay [2] was -1.29; in assay [3] it was -6.16 (inactive); in assay [4] it was -0.33 (inactive); in assay [5] it was -0.413 (inactive).
Take `CN1C(=O)C2C=CC(C(O)c3cccc4ccccc34)N(N3CCCCC3)C2C1=O` (configuration not stated): the composite z-score in assay [1] is 0.356 (inactive); in the assay with XIP peptide (Xip251-270), 0.749. Also, the z-score in assay [2] is 0.83; in assay [3] it was -4.64 (inactive); in assay [4], 0.906 (inactive); in assay [5], 0.271 (inactive).
Turning to `O=C1O[C@@H](c2ccccc2)[C@@H](c2ccccc2)N2[C@@H](c3ccc(O)cc3)[C@]3(C(=O)Nc4ccc(C#CC5=CCCCC5)cc43)[C@@H](C(=O)NC[C@H](O)c3ccccc3)[C@H]12`, the composite z-score in assay [1] is 0.662 (inactive); in the assay on XIP peptide (Xip251-270), 0.772. Also, the z-score in assay [2] was -0.369; in assay [3] it was 0.986 (inactive); in assay [4], -0.384 (inactive); in assay [5], -0.016 (inactive).
Consider `COc1cc(CO)cc(I)c1O[C@H]1C=C(C(=O)NCCO)C[C@@H](NCc2ccc(F)cc2)[C@@H]1O`, for which the composite z-score was -0.35 (inactive) in assay [1] and 0.728 in the assay with XIP peptide (Xip251-270). Moreover, the z-score in assay [2] is -3.1; in assay [3] it was -7.05 (inactive); in assay [4], -0.926 (inactive); in assay [5], -2.03 (inactive).
Turning to `O=C(NCc1ccccc1)[C@@H]1c2ccccc2C(=O)N(Cc2ccccc2C(F)(F)F)[C@H]1c1ccc(CO)cc1`, the figures for the composite z-score (in assay [1]; with XIP peptide (Xip251-270)) were 0.55 (inactive) and 0.545, respectively. The z-score in assay [2] is 0.0452; in assay [3], -3.17 (inactive); in assay [4] it was -0.496 (inactive); in assay [5], -0.841 (inactive).
`O=C1NC(=O)C2C1C=CC(C(O)CCc1ccccc1)N2Nc1ccc(Cl)cc1Cl` (configuration not stated): the values for the composite z-score (in assay [1]; with XIP peptide (Xip251-270)) were 0.157 (inactive) and 0.284, respectively. In addition, the z-score is 1.5 in assay [2], -5.96 (inactive) in assay [3], 0.738 (inactive) in assay [4] and 0.185 (inactive) in assay [5].
Turning to `COCCOC(=O)N1C(=O)[C@@]2(c3cc(C#CCCO)ccc31)[C@H](c1ccccc1OCCO)N1[C@H](c3ccccc3)[C@H](c3ccccc3)OC(=O)[C@H]1[C@@H]2C(=O)Nc1nc2ccccc2s1`, the composite z-score is 1.45 (inactive) in assay [1] and 0.823 in the assay on XIP peptide (Xip251-270). The z-score in assay [2] was -1.45; in assay [3], 1.85 (inactive); in assay [4], 0.0686 (inactive); in assay [5], 0.0927 (inactive).
As to `COc1ccc([Si](C)(C)[C@@H]2[C@@H](CC(=O)N(CCO)Cc3ccccc3)O[C@]3(C(=O)N(Cc4cccc(N5CCOC5=O)c4)c4ccccc43)[C@H]2C)cc1`, the figures for the composite z-score (in assay [1]; with XIP peptide (Xip251-270)) were 1.18 (inactive) and 0.799, respectively. Besides, the z-score in assay [2] was -2.16; in assay [3] it was -2.52 (inactive); in assay [4], 0.437 (inactive); in assay [5] it was -0.0407 (inactive).
For the compound `O=C1N(Cc2ccccc2)c2ccccc2[C@@H]2OC(c3ccc(OCCCO)cc3)=N[C@]12Cc1ccccc1`, the composite z-score in assay [1] is 0.0973 (inactive); in the assay on XIP peptide (Xip251-270) it was 0.862. The z-score is -2.45 in assay [2], -2.22 (inactive) in assay [3], -0.389 (inactive) in assay [4] and -0.321 (inactive) in assay [5].
`Cc1ccc(S[C@]2(C(=O)NCC(F)(F)F)CC(=O)N(Cc3ccccc3)[C@@H]2c2ccc(CO)cc2I)cc1`: the composite z-score in assay [1] is -0.0862 (inactive); in the assay on XIP peptide (Xip251-270), 0.442. Moreover, the z-score in assay [2] is 0.15; in assay [3] it was -3.68 (inactive); in assay [4] it was 0.475 (inactive); in assay [5], 0.554 (inactive).
For the compound `C=C(COC)/C(=C/C[C@H](OC(C)=O)c1ccc(OCCO)cc1)c1cc(C(=O)OC)ccc1OC`, the composite z-score in assay [1] is 0.192 (inactive); in the assay on XIP peptide (Xip251-270) it was 0.731. Also, the z-score in assay [2] was -2.95; in assay [3] it was -4.11 (inactive); in assay [4], -0.285 (inactive); in assay [5], 0.98 (inactive).
